Source: PubChem (Broad Institute)
The sample as a whole holds a higher share of hits than the screen did.
Tgondii IFNg – blocks Toxoplasma gondii growth in the presence of IFN-gamma; 69,000 tested, 3.8% active; activity change, negative = inhibition, % (concentration not given with the values); Toxoplasma gondii growth in IFN-gamma-treated host cells; active compounds read low; in the data active = activity change below about -70%, passing the limit was not always enough;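 note: host cells are HeLa cells infected with Toxoplasma gondii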
* marks the source's active call; other numbers are inactive results; ! = not confirmed by another sample.

Results for CCCNC(=O)N1C[C@@H](C)[C@H](OC)CN(C)C(=O)c2ccc(NC(=O)CC)cc2OC[C@H]1C ?
Tgondii IFNg: 42

Results for CCSc1nc(CC(=O)N(Cc2nccn2C)C2CC2)cs1 ?
Tgondii IFNg: 15

How did O=C(N(Cc1nc2ccccc2c(=O)[nH]1)Cc1cccs1)C12CC3CC(CC(C3)C1)C2 do in these assays?
Tgondii IFNg: -41

What do the screens show for `CC1(C(=O)NCc2ccc(F)cc2F)CCN(C(=O)COc2ccccc2)CC1`?
Tgondii IFNg: 15

How did O=C(Cn1ncc2c(N3CCCCC3)ncnc21)Nc1cccc(Cl)c1 do in these assays?
Tgondii IFNg: -47

How did Cc1nc(-c2cccc(F)c2)sc1CCNC(=O)C(=O)Nc1ccc2c(c1)OCO2 do in these assays?
Tgondii IFNg: -98*

What do the screens show for `COc1ccc(-c2[nH]ncc2CN(Cc2ccc(C)o2)CC2CCCO2)cc1` (configuration not stated)?
Tgondii IFNg: -19

How did COc1ccc(-c2nc3c(s2)CN(S(=O)(=O)c2cc(OC)ccc2OC)CC3)cc1 do in these assays?
Tgondii IFNg: -120*

How did Cc1ccc(Cl)cc1N(CC(=O)Nc1c(F)cccc1F)S(C)(=O)=O do in these assays?
Tgondii IFNg: -76*

How did COc1ccc(CN2CCC3(CC2)CC(c2cccnc2)CO3)cc1 (configuration not stated) do in these assays?
Tgondii IFNg: -13

Results for CN(C(=O)CCn1cnc2ccccc2c1=O)c1nnc(SCc2ccccc2)s1 ?
Tgondii IFNg: 5

How did COC(=O)[C@@H]1Cc2c([nH]c3ccccc23)CN1C(=O)c1cc(C)nc(C)n1 do in these assays?
Tgondii IFNg: -72*

Results for Cc1oc2ccccc2c1CNC(=O)Nc1ccc(Br)cc1 ?
Tgondii IFNg: -47

Results for c1ccc2c(-c3cc(NC4CCNCC4)nc4[nH]ccc34)n[nH]c2c1 ?
Tgondii IFNg: -75*

What do the screens show for `COc1cccc(CC(=O)N2CCC3(CC2)Nc2cc(F)ccc2-n2cccc23)c1`?
Tgondii IFNg: 51

How did CCCCN(CC#Cc1ccccc1)C(=O)c1occc1C do in these assays?
Tgondii IFNg: -2

What do the screens show for `CCN1CCN(C)C2(CCN(C(=O)C3CCCO3)CC2)C1=O` (configuration not stated)?
Tgondii IFNg: -54

How did CN(C)C(=O)[C@]12CCCN(C(=O)c3ccccn3)C[C@@H]1CN(c1ccccn1)C2 do in these assays?
Tgondii IFNg: 4

How did Cc1[nH]c2ccc(CNC(=O)C3CCCN(c4ccccn4)C3)cc2c1C (configuration not stated) do in these assays?
Tgondii IFNg: -5

What do the screens show for `CCC1CN(C(=O)c2ccc(-c3cnn(C)c3)nc2)CCN1C(C)C` (configuration not stated)?
Tgondii IFNg: -1

How did Cc1nc2nnc3ccc(C(=O)N(C)C)cc3c2n1-c1ccccc1 do in these assays?
Tgondii IFNg: -3

Results for Cn1nc(CO)c2c1CCN(c1ncnc3c1CCNC3)C2 ?
Tgondii IFNg: 1

How did CN1C[C@@H]2CC[C@H](CC1=O)N2C(=O)c1cnnn1-c1ccccc1 do in these assays?
Tgondii IFNg: -16

Results for COc1ccc(S(=O)(=O)N(C)C[C@H]2OCCCC[C@@H](C)Oc3ccc(NC(=O)Cc4ccccc4)cc3C(=O)N([C@@H](C)CO)C[C@@H]2C)cc1 ?
Tgondii IFNg: -69

Results for CN1C(Cn2cccn2)CC2CN(C(=O)c3ccccc3)CCC21 (configuration not stated) ?
Tgondii IFNg: 5

How did COc1ccccc1CN1C[C@@H]2C[C@@H](c3ccc(SC)cc3)N3CCC[C@@]23C1=O do in these assays?
Tgondii IFNg: 2

Results for Cc1ccc(NC(=O)Cn2ncc3c(N4CCN(c5ccccn5)CC4)ncnc32)cc1 ?
Tgondii IFNg: 99

How did CCCCOc1ccc(C(=O)NCCc2sc(-c3cccc(F)c3)nc2C)cc1 do in these assays?
Tgondii IFNg: -94*

How did CCC1=N[C@@]2(CC[C@@H]3CN(C(=O)NCC4CCCCC4)C[C@H]32)C(=O)N1C do in these assays?
Tgondii IFNg: -31

Results for Cc1[nH]c(-c2ccc(F)cc2)nc1C(=O)O ?
Tgondii IFNg: -34

How did COc1ccc(S(=O)(=O)Nc2ccc3c(c2)C(=O)N([C@@H](C)CO)C[C@@H](C)[C@@H](CN(C)C(=O)Nc2c(C)noc2C)OCCCC[C@H](C)O3)cc1 do in these assays?
Tgondii IFNg: -78*

What do the screens show for `COc1cc([C@@H]2c3cc4c(cc3[C@H](O)[C@H]3COC(=O)[C@H]23)OCO4)cc(OC)c1OC`?
Tgondii IFNg: -76*!

Results for Cc1ccc2[nH]c(=O)c(Cc3ccccc3)c(O)c2c1 ?
Tgondii IFNg: 10

Results for Cc1ccc(NC(=O)CC(=O)NCc2cnc3c(C)cccn23)cc1 ?
Tgondii IFNg: 13

What do the screens show for `CC(=O)SC1CC2=CC(=O)CCC2(C)C2CCC3(C)C(CCC34CCC(=O)O4)C12` (configuration not stated)?
Tgondii IFNg: -25

What do the screens show for `CC(C)(O)C#Cc1ccc(-c2nccn2Cc2ccc(F)cc2)cc1`?
Tgondii IFNg: -4

What do the screens show for `CCc1ocnc1C(=O)Nc1c(C)cnn1C(CC)CC`?
Tgondii IFNg: -1

What do the screens show for `CCOc1ccccc1C(=O)NCCc1csc(-c2cccc(F)c2)n1`?
Tgondii IFNg: -91*

Results for OCc1cc(-c2ccc(-c3ccn[nH]3)cc2)ccn1 ?
Tgondii IFNg: 58

What do the screens show for `CCOc1ccc(C(=O)O)cc1-c1ccc(C(=O)N(C)C)cc1`?
Tgondii IFNg: -6

How did Cc1ccc(NC(=O)CN2C(=O)CCc3cc(S(=O)(=O)N4CCC(C)CC4)ccc32)cc1C do in these assays?
Tgondii IFNg: -99*

How did Cc1ccc(N=Nc2c(-c3ccccc3)[nH]n(C(N)=S)c2=O)cc1 do in these assays?
Tgondii IFNg: -105*

What do the screens show for `CCC(=O)N1CCC2(CC1)CC(CC(=O)Nc1cccnc1)c1ccccc1O2` (configuration not stated)?
Tgondii IFNg: -3

What do the screens show for `CCCc1ncc(-c2ccncc2C)c(C2CCCN2C(=O)c2sc(NC)nc2C)n1` (configuration not stated)?
Tgondii IFNg: -13

How did CCN(CC)c1ncnc2c1cnn2CC(=O)NCCOC do in these assays?
Tgondii IFNg: -16

What do the screens show for `Cn1ncc2c(NCc3cc(C(C)(C)C)n[nH]3)nc(C(C)(C)C)nc21`?
Tgondii IFNg: -75*

What do the screens show for `COCC1(C(=O)NC(C)C(=O)Nc2cc(F)ccc2C)CCC1` (configuration not stated)?
Tgondii IFNg: -7

What do the screens show for `COc1ccc(CN(CCN(C)C)c2ncccn2)cc1`?
Tgondii IFNg: 15

Results for CCOc1ccc(CCNc2nc(-c3ccc(OC)cc3)nc3ccccc23)cc1 ?
Tgondii IFNg: -42

Results for COc1ccc2c(c1)c(CC(C)NC(=O)c1ccc3c(c1)ncn3C)cn2C (configuration not stated) ?
Tgondii IFNg: 25

Results for CCc1ocnc1C(=O)N(C)Cc1ccccc1OCC(C)C ?
Tgondii IFNg: 46

Results for COCCN1Cc2nccn2CC(CN(C)Cc2ccco2)C1 (configuration not stated) ?
Tgondii IFNg: -18

What do the screens show for `O=C(CSc1nc2ccccc2o1)c1ccc2c(c1)OCCO2`?
Tgondii IFNg: 52

Results for COc1cccc(S(=O)(=O)N2CCCCN3[C@H](CO)[C@H](c4ccc(C#CCC(C)C)cc4)[C@H]3C2)c1 ?
Tgondii IFNg: -81*

What do the screens show for `Cc1ccc(S(=O)(=O)N(C)Cc2nc(-c3ccccc3C)oc2C)c(C)c1`?
Tgondii IFNg: -13
